Screens (PubChem BioAssay)
TWEAK-Fn14 inh = inhibitors of TWEAK-Fn14 signaling, primary screen, luciferase reporter cells, uHTS | AID 1159606, 2016 | inhibition, % at 10 µM | TWEAK-stimulated Fn14 reporter cells, luciferase luminescence, 8 h | 360,000 compounds, 2% hits; in the data active = inhibition above about 50%
TROY signal inh = inhibitors of TROY-driven NF-kB signaling, primary screen, Q293 LMP1-TROYcd cells, NF-kB luciferase, uHTS. AID 1347056, 2019. inhibition, % at 10 µM. Q293 LMP1-TROYcd NF-kB luciferase reporter, 4 h. 360,000 compounds, 0.98% hits;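 active = compounds whose plate-normalised and pattern-corrected inhibition of the luciferase reporter signal at the single screening dose is 50% or more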
MITF TRPM1 HTS = activators of MITF-driven TRPM1 promoter reporter, primary screen, cell-based, SK-MEL-5, luciferase, single point; SK-MEL-5 TRPM1-promoter luciferase, 24 h; % of positive control, neutral wells = 0; activation, % at 12.5 µM; 300,000 compounds, 0.75% hits; AID 588334, 2011;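 active = mean activation of at least 80% with every replicate also reaching 80%; inconclusive = mean reaches 80% but some replicate falls short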;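 note: 0% = neutral control wells and 100% = parthenolide positive control wells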
LGR2 inh = inhibitors of bursicon-induced LGR2 CRE-luciferase signal, primary screen, cell-based, HEK293, CRE-luciferase reporter, bursicon stimulation; bursicon-stimulated, 4 h; inhibition, % at 9.99 µM; Drosophila bursicon receptor LGR2 (rickets); 380,000 compounds, 0.35% hits;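 active = drop in luminescence signal, shown as inhibition above about 50% in the replicate tests, limit read from the data, passing the limit was not always enough; inconclusive = probably only some replicates passing the limit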;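 note: agonist challenge used bursicon conditioned medium at about half maximal strength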
TRPM1 prom inh = inhibitors of MITF-dependent TRPM1 promoter reporter, primary screen, cell-based, SK-MEL-5, single point, luciferase; SK-MEL-5 TRPM1 promoter luciferase, 24 h; inhibition, % at 12.5 µM; 330,000 compounds, 0.83% hits; AID 488899, 2010;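 active = mean inhibition across replicates of 60% or more, whatever share of single replicates reaches that level; inconclusive = some that reach 60%, reason not given; inactive = mean inhibition across replicates below 60%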
EBV LMP1 NFkB = EBV LMP1-driven NF-kappaB luciferase reporter inhibitors, primary screen, cell-based, luminescence, single point; LMP1-induced NF-kappaB luciferase reporter cells; inhibition, % at 12.5 µM; 350,000 compounds, 0.69% hits; in the data active = inhibition above about 41%; inconclusive = no clear call, values can overlap the other calls;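 note: 0% = neutral control wells and 100% = reference inhibitor control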
An asterisk follows results filed as active; u = inconclusive; x = no result given. The list is not random: actives were taken first. Their share in the collection is about 3%.

SMILES | TWEAK-Fn14 inh | TROY signal inh | MITF TRPM1 HTS | LGR2 inh | TRPM1 prom inh | EBV LMP1 NFkB
COc1cccc(-c2cc(C(=O)Nc3ccncc3)c3ccccc3n2)c1 | 89* | 4 | -17 | -1 | 20 | 0
COc1ccc(C(=O)/C(=C/c2cccs2)c2nc3ccccc3o2)cc1 | 51* | 52* | 7 | x | -4 | -12
COc1ccc(C(=O)Nc2cccc(-c3ccc(N4CCOCC4)nn3)c2)cc1 | -40 | -53 | 90* | -63 | -89 | -18
Cc1ccc(-c2nc3cc(C)ccc3o2)cc1 | 84* | 65* | -42 | x | 43 | -12
N#C[C@@H]1[C@@H](c2ccccc2-c2ccc(F)cc2)[C@@H](CO)N1c1ncc(-c2ccccc2)s1 | x | x | x | 20 | x | x
CO[C@@H]1CN(C)C(=O)c2ccc(NC(=O)Nc3ccccc3F)cc2OC[C@H](C)N(C(C)=O)C[C@H]1C | x | x | x | -4 | x | x
C[C@@H]1CN([C@@H](C)CO)C(=O)c2cccc(NC(=O)C3CCCCC3)c2O[C@@H]1CN(C)Cc1ccccc1 | x | x | x | -5 | x | x
CC(=NNc1nc2ccccc2s1)c1ccncn1 | 1 | -9 | -37 | -11 | 38 | 68*
Cc1nc2cc(-c3cccc(F)c3)nn2c(C)c1CCC(=O)NC(C)CCc1ccco1 (stereo unspecified) | 67* | 9 | -53 | x | 53 | 24
CNC[C@@H]1OCCCC[C@H](C)Oc2ccc(NC(=O)Nc3ccccc3)cc2C(=O)N([C@H](C)CO)C[C@@H]1C | x | x | x | -12 | x | x
Cc1ccc2nc(-c3sc4nc(C)cc(C)c4c3N)[nH]c2c1 | 78* | 70* | 1 | x | -2 | -13
Cc1ccc(S(=O)(=O)N(C)C[C@H]2Oc3ccc(NS(=O)(=O)c4ccccc4)cc3C(=O)N([C@H](C)CO)C[C@H]2C)cc1 | x | x | x | 11 | x | x
CCOc1ccc(/C=C/c2[nH]c(=O)[nH]c(=O)c2[N+](=O)[O-])cc1 | -1 | -20 | x | 10 | 7 | -22
Cc1noc(C)c1S(=O)(=O)N(C)C[C@@H]1Oc2ccc(NC(=O)NC3CCCCC3)cc2CC(=O)N([C@@H](C)CO)C[C@@H]1C | x | x | x | -31 | x | x
C[C@H](NCc1c[nH]c2ccccc12)c1ccccc1 | 23 | 8 | -18 | 5 | 18 | 81*
COc1cccc2sc3ccc(C#CC4(O)CCCCC4)cc3c(=O)c12 | 35 | 77* | 107* | -50 | -102 | -35
COc1ccc(-n2nc3c(N4CCC(C(=O)NCCc5ccco5)CC4)nnc(C)c3c2C)cc1 | -15 | 6 | -35 | 2 | 38 | 1
COc1ccc(NC(=O)Nc2cccc3c2O[C@H](CN(C)Cc2ccc(Oc4ccccc4)cc2)[C@@H](C)CN([C@H](C)CO)C3=O)cc1 | x | x | x | 5 | x | x
COc1ccc2c3c([nH]c2c1)[C@H](CO)N(Cc1ccc2c(c1)OCO2)CC31CN(C(=O)Nc2c(C)noc2C)C1 | x | x | x | 3 | x | x
COc1ccccc1NS(=O)(=O)c1cccc(NC(=O)c2ccc3ccccc3n2)c1 | 69* | 33 | -11 | 8 | 14 | 2
Cc1c(Cl)cccc1NC(=O)CC(Cc1ccccc1)C(=O)O (stereo unspecified) | 11 | 3 | 9 | 0 | -7 | 44*
O=c1nc2sc3ccccc3n2c(=O)n1-c1cccc(Cl)c1 | 10 | -51 | x | x | -69 | -38
C[C@@H]1CN([C@@H](C)CO)C(=O)c2cc(NC(=O)Nc3ccccc3)ccc2O[C@@H](C)CCCCO[C@@H]1CN(C)C | x | x | x | -4 | x | x
c1ccc(-c2ccc(-c3cn4c(n3)CCC4)cc2)cc1 | 55* | 30 | -3 | x | 7 | -12
CCc1ccc(-c2cc(C)no2)cc1S(=O)(=O)N1CCN(c2ccccn2)CC1 | -5 | 50* | -5 | -7 | 1 | -1
SMILES | TWEAK-Fn14 inh | TROY signal inh | MITF TRPM1 HTS | LGR2 inh | TRPM1 prom inh | EBV LMP1 NFkB
CC(C)C(=O)N1CCN(c2ccc(NC(=S)NC(=O)c3cc4ccccc4o3)cc2)CC1 | -19 | 46 | -3 | -32 | 4 | 18
CO[C@H]1CN(C)C(=O)c2cc(NS(=O)(=O)c3cccc(F)c3)ccc2OC[C@@H](C)NC[C@H]1C | x | x | x | -13 | x | x
Cc1cccc(-c2noc(CSc3ccccc3)n2)c1 | -17 | -19 | 87* | -74 | -74 | -46
COc1ccc(/C=C2\Sc3ccc(C(=O)N4CCN(Cc5ccccc5)CC4)cc3N(C)C2=O)cc1OC | 84* | 56* | -60 | 18 | 60 | 29
Cc1cc(C)nc(NC(N)=NCCc2ccccc2)n1 | 25 | 14 | -65 | 24 | 65* | 30
Cc1onc(-c2ccccc2)c1C(=O)N/N=C/c1ccco1 | 2 | -3 | x | -10 | -3 | -3
Cc1cc[n+](-c2[nH]c(=O)sc2/C=N/N=C(\[O-])c2ccncc2)cc1 | -6 | -8 | -3 | -5 | 9 | 70*
CCCCCCCCCCOC(=O)Cn1c(COc2ccccc2)[n+](C)c2ccccc21 | 70* | 43 | -8 | 12 | 11 | 29
C[C@H]1CN([C@@H](C)CO)S(=O)(=O)c2ccc(-c3ccncc3)cc2O[C@@H]1CN(C)C(=O)c1ccc2c(c1)OCO2 | x | x | x | 6 | x | x
CN(C)S(=O)(=O)c1ccc(Cl)c(C(=O)NCCNC(=O)c2cc(S(=O)(=O)N(C)C)ccc2Cl)c1 | -9 | -12 | -6 | 16 | 7 | 71*
C[C@H](CO)N1C[C@H](C)[C@@H](CN(C)C(=O)c2cccnc2)Oc2cc(-c3cccc(C#N)c3)ccc2S1(=O)=O | x | x | x | -13 | x | x
Cc1ccc(Nc2nc(N)nc(COC(=O)C3=COCCO3)n2)cc1 | -32 | -13 | 95* | -78 | -92 | -7
Cc1cc(N2CCCCC2)n2ncc(-c3ccccc3)c2n1 | 81* | 77* | -9 | x | 8 | -33
COc1ccc2cc(C#N)c(SCC(=O)N3CC(=O)Nc4ccccc43)nc2c1 | -2 | -4 | 8 | x | -8 | 5
CC(=O)c1csc(Nc2ccccc2Cl)n1 | 2 | -68 | x | -55 | -39 | -9
CC1(c2nnnn2-c2ccc3c(c2)OCCO3)CCC(=O)N1Cc1cccnc1 (stereo unspecified) | 79* | 57* | x | -36 | x | x
COc1ccccc1C1CCN(c2cc(O)ccc2[N+](=O)[O-])CC1 | -9 | 57* | 6 | -12 | -6 | -4
COc1ccc(/C=C/CN2CCN(Cc3ccccc3)C(CCO)C2)cc1 (stereo unspecified) | 8 | 10 | 6 | 12 | -3 | 51*
O=C(c1ccco1)N1N=C(c2cccs2)CC1c1ccc(F)cc1 (stereo unspecified) | 15 | -3 | x | x | 19 | -1
CCOC(=O)c1cc(NC(=O)NC2CCCCC2)c(C)nc1C | 109* | 4 | -5 | 3 | 7 | -8
Cc1ccc2c(c1)C1CN(C)CCC1N2C(=O)COc1ccc(N(C)C(=O)c2ccccc2)cc1 (stereo unspecified) | 0 | 7 | 3 | 7 | -1 | 1
O=C(c1ccccc1F)N1CC2(C1)[C@@H](c1ccccc1)[C@@H](CO)N2CC1CCCC1 | x | x | x | 4 | x | x
CCCCn1c(SCC(=O)Nc2cccc(OC)c2)nc2ccc(N3CCOCC3)cc2c1=O | 32 | 62* | x | x | -2 | -4
CC(=O)N(C1CC(C)C(C#N)(C#N)C1(C#N)C#N)N(C)C (stereo unspecified) | 8 | -11 | -85 | 3 | 86* | 1
O=C(c1ccco1)N1CCN(c2ncnc3c2nnn3Cc2ccccc2Cl)CC1 | -24 | 11 | -4 | -10 | 8 | 10
